Measurements as given in PubChem BioAssay AID624260 (Broad Institute, 2012).
Screen size: about 44,000 compounds; about 30 (0.07%) were called active. About 1% were inconclusive and are not listed. The sample holds actives, similar compounds and a random draw of the others, so the mix is not that of the screen. Rule as the data show it: active = inhibition above about 54% (passing the limit was not always enough); inconclusive = no clear call, values can overlap the other calls.

target: Histone-lysine N-methyltransferase NSD2 (Homo sapiens) (UniProt O96028); test: inhibitors of human NSD2, primary screen, biochemical, plate reader, single point (AID 624260); conditions: NSD2-SET H3K36me1 DELFIA fluorescence, at 12.5 µM, hits give high values;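 also: inhibitors reduce the monomethyl H3K36 fluorescence signal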
Sequence (O96028 whole entry, looked up): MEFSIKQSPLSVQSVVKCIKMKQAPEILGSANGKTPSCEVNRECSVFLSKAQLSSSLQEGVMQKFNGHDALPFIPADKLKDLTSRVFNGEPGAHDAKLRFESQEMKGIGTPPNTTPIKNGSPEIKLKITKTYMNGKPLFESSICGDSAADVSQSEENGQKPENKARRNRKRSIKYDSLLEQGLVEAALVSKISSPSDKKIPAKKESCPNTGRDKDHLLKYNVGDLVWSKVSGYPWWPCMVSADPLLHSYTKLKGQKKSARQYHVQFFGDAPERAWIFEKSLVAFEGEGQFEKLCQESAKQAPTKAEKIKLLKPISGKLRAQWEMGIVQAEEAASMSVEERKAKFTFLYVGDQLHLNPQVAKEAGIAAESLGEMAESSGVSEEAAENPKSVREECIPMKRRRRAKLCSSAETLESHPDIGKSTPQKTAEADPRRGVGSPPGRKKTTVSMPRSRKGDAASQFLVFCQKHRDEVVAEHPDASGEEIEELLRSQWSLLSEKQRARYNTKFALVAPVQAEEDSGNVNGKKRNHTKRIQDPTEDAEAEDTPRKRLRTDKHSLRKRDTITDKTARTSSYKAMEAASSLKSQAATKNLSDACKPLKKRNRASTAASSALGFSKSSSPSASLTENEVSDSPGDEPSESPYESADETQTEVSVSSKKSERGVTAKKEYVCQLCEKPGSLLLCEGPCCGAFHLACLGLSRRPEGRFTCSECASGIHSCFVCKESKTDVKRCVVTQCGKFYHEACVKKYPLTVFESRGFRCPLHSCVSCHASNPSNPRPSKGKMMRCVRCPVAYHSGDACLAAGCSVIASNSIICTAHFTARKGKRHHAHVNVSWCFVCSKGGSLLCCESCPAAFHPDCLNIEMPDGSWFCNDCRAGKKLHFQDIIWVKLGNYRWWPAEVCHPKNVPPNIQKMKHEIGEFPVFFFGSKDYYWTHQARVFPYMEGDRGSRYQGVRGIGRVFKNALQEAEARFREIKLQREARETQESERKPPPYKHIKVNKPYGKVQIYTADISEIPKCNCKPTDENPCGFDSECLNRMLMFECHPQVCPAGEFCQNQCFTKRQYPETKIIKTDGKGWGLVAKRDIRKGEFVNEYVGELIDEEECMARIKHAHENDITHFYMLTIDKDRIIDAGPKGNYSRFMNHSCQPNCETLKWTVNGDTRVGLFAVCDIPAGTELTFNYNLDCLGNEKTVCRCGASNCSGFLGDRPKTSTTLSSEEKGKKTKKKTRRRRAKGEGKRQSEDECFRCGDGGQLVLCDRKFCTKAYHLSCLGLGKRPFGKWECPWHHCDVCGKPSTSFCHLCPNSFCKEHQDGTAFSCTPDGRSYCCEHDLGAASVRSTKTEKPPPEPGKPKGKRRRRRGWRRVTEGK

inhibition, inactive:
C[C@@H]1CN([C@@H](C)CO)C(=O)c2cccc(N(C)C)c2O[C@@H]1CN(C)S(=O)(=O)c1ccccc1 2.66%, C[C@@H]1CCCCO[C@H](CN(C)S(=O)(=O)c2ccc(Cl)cc2)[C@H](C)CN([C@H](C)CO)C(=O)c2cc(NC(=O)NC3CCCCC3)ccc2O1 5.74%, COCC(=O)N(C)C[C@H]1Oc2ncc(-c3ccc(C)cc3)cc2C(=O)N([C@@H](C)CO)C[C@@H]1C 25.2%, C[C@@H]1CN([C@H](C)CO)S(=O)(=O)c2ccc(/C=C/c3ccccc3)cc2O[C@@H]1CN(C)C(=O)Nc1ccc(F)cc1 -10.2%, C[C@H](O)C#Cc1cnc2c(c1)C(=O)N([C@@H](C)CO)C[C@H](C)[C@@H](CN(C)C(=O)c1ccncc1)O2 0.0295%, C[C@H](CO)N1C[C@H](C)[C@@H](CN(C)S(=O)(=O)c2ccc(Cl)cc2)Oc2ccc(NS(C)(=O)=O)cc2CC1=O 1.76%, CC(C)NC(=O)N(C)C[C@H]1Oc2cc(C#Cc3ccccn3)ccc2S(=O)(=O)N([C@H](C)CO)C[C@@H]1C 4.46%, COC(=O)C[C@@H]1C[C@H]2c3cc(NC(=O)CN(C)C)ccc3O[C@H]2[C@H](CO)O1 6.16%, O=C(Nc1ccc2c(c1)[C@H]1C[C@@H](CC(=O)N3CCc4ccccc4C3)O[C@H](CO)[C@H]1O2)Nc1ccccc1F 2.01%, CCCC#Cc1cnc2c(c1)C(=O)N([C@H](C)CO)C[C@@H](C)[C@@H](CN(C)C(=O)C1CCOCC1)O2 11.1%, C[C@@H]1CN([C@@H](C)CO)C(=O)Cc2cc(NC(=O)CCCCCC(=O)Nc3ccccc3N)ccc2O[C@H]1CN(C)Cc1ccc(Cl)c(Cl)c1 -4.04%, CC(C)NC(=O)N(C)C[C@@H]1Oc2ncc(C#Cc3ccncc3)cc2C(=O)N([C@@H](C)CO)C[C@@H]1C 4.8%, O=C(C[C@@H]1C[C@H]2c3cc(NS(=O)(=O)c4ccc(F)cc4)ccc3O[C@H]2[C@H](CO)O1)NCCc1ccccc1 4.07%, C[C@H](CO)N1C[C@H](C)[C@@H](CN(C)Cc2ccc(C(F)(F)F)cc2)Oc2ccc(NC(=O)Cn3cnnn3)cc2CC1=O -8%, CCC(=O)N(C)C[C@@H]1Oc2cc(-c3ccc(OC)cc3)ccc2S(=O)(=O)N([C@@H](C)CO)C[C@H]1C 1.75%, CCCC#Cc1cnc2c(c1)C(=O)N([C@H](C)CO)C[C@H](C)[C@@H](CN(C)S(=O)(=O)c1ccccc1)O2 8.48%, C[C@@H]1CN([C@@H](C)CO)C(=O)Cc2cc(NC(=O)C3CC3)ccc2O[C@H]1CN(C)C(=O)NC1CCCCC1 4.29%, COc1ccc(NC(=O)Nc2ccc3c(c2)C(=O)N([C@@H](C)CO)C[C@@H](C)[C@H](CN(C)C(=O)CCC(F)(F)F)OCCCC[C@@H](C)O3)cc1 -1.97%, COc1ccc(CN(C)C[C@@H]2OCCCC[C@@H](C)Oc3ccc(NS(=O)(=O)c4ccc(F)cc4)cc3C(=O)N([C@@H](C)CO)C[C@H]2C)cc1 -2.7%, O=C(C[C@H]1C[C@H]2c3cc(NC(=O)CC4CC4)ccc3O[C@H]2[C@H](CO)O1)NCc1ccccn1 -2.07%, CC(=O)N(C)C[C@H]1Oc2cc(C#Cc3ccccc3F)ccc2S(=O)(=O)N([C@@H](C)CO)C[C@H]1C -2.4%, C[C@H]1CN([C@@H](C)CO)C(=O)Cc2cc(NC(=O)Nc3cccc4ccccc34)ccc2O[C@@H]1CN(C)C 1.05%, Cc1noc(C)c1NC(=O)N(C)C[C@@H]1OCCCC[C@H](C)Oc2ccc(NC(=O)C3CCCCC3)cc2C(=O)N([C@H](C)CO)C[C@@H]1C 3.93%, C[C@@H]1CCCCO[C@H](CN(C)C(=O)CCC(F)(F)F)[C@H](C)CN([C@H](C)CO)C(=O)c2cc(NC(=O)NC3CCCCC3)ccc2O1 -3.86%, Cc1noc(C)c1S(=O)(=O)Nc1ccc2c(c1)C(=O)N([C@H](C)CO)C[C@@H](C)[C@@H](CN(C)S(=O)(=O)c1ccc(Cl)cc1)O2 -1.25%, C[C@@H]1CN([C@H](C)CO)S(=O)(=O)c2ccc(C#CC(C)(C)O)cc2O[C@@H]1CN(C)Cc1ccccc1 -5.05%, CC(C)CC#Cc1ccc2c(c1)O[C@@H](CN(C)C(=O)c1ccccc1F)[C@H](C)CN([C@H](C)CO)S2(=O)=O -7.41%, CCCNC(=O)N(C)C[C@H]1Oc2ncc(C#CC(C)C)cc2C(=O)N([C@@H](C)CO)C[C@@H]1C -3.03%, C[C@H]1CN([C@@H](C)CO)S(=O)(=O)c2ccc(C3=CCCC3)cc2O[C@H]1CN(C)C(=O)Cc1ccncc1 -1.21%, C[C@H](CO)N1C[C@H](C)[C@@H](CN(C)S(=O)(=O)c2ccccc2)Oc2ncc(-c3ccncc3)cc2C1=O 4.23%, COc1cc(/C=N/NC(=O)c2ccc(C(=O)NO)cc2)ccc1O -2.52%, COc1ccc(CN(C)C[C@H]2OCCCC[C@H](C)Oc3ccc(NS(=O)(=O)c4ccc(C)cc4)cc3C(=O)N([C@@H](C)CO)C[C@H]2C)cc1 2.76%, CC(C)CC#Cc1cnc2c(c1)C(=O)N([C@@H](C)CO)C[C@H](C)[C@@H](CN(C)S(=O)(=O)c1cn(C)cn1)O2 2.14%, C[C@@H]1CN([C@@H](C)CO)S(=O)(=O)c2ccc(-c3cccc(C(=O)N(C)C)c3)cc2O[C@@H]1CN(C)C 1.16%, C[C@H](CO)N1C[C@H](C)[C@@H](CN(C)S(=O)(=O)c2cccc(F)c2)Oc2cc(C#CCN(C)C)ccc2S1(=O)=O 0.824%, C/C=C/c1ccc2c(c1)O[C@@H](CN(C)C(=O)C1CCOCC1)[C@H](C)CN([C@H](C)CO)S2(=O)=O 12.8%, COc1ccccc1CNC(=O)C[C@@H]1C[C@@H]2c3cc(NC(=O)C4CCOCC4)ccc3O[C@@H]2[C@@H](CO)O1 -2.77%, C[C@@H]1CN([C@@H](C)CO)C(=O)Cc2cc(NS(=O)(=O)c3ccc(Cl)cc3)ccc2O[C@H]1CN(C)Cc1ccc(C(F)(F)F)cc1 -12.4%, COc1ccc(S(=O)(=O)Nc2ccc3c(c2)C(=O)N([C@@H](C)CO)C[C@H](C)[C@H](CN(C)Cc2ccc4c(c2)OCO4)OCCCC[C@H](C)O3)cc1 2.05%, C[C@H](CO)N1C[C@H](C)[C@@H](CN(C)C(=O)C2CCCCC2)Oc2cc(C3=CCCC3)ccc2S1(=O)=O -2.1%, CCC(=O)N(C)C[C@@H]1Oc2cc(-c3ccccc3OC)ccc2S(=O)(=O)N([C@H](C)CO)C[C@H]1C -2.36%, COC(=O)C[C@H]1C=C[C@H](NC(=O)Nc2ccc(C(F)(F)F)cc2)[C@@H](CO)O1 -4.85%, COCC#Cc1cnc2c(c1)C(=O)N([C@H](C)CO)C[C@H](C)[C@H](CN(C)C(=O)Cc1cccnc1)O2 -0.822%, CCCN(C)C[C@H]1Oc2cc(C#CCC(C)C)ccc2S(=O)(=O)N([C@H](C)CO)C[C@H]1C 0.338%, C[C@@H]1CN([C@@H](C)CO)C(=O)c2c(c3ccccc3n2C)-c2ccccc2CO[C@@H]1CN(C)S(=O)(=O)c1ccc(F)cc1 -1.17%, COc1ccccc1NC(=O)N[C@H]1CC[C@@H](CC(=O)NCc2ccc(Cl)c(Cl)c2)O[C@H]1CO -9.36%
